The values that follow come from paper PMC3315485, “Probing the Informational and Regulatory Plasticity of a Transcription Factor DNA–Binding Domain”.

Assay in all cases: MITOMI; MITOMI, 295 K (22 C); buffer, salt and pH not stated in the material; high values mean tight binding
Common to all, as to details: protein: ivt; label: fluorescent; dsDNA, one strand shown

Experiment [1] concerns the target T1, MarA wild type (WQR) (Escherichia coli, UniProt P0ACH5 1-127).
T1 sequence: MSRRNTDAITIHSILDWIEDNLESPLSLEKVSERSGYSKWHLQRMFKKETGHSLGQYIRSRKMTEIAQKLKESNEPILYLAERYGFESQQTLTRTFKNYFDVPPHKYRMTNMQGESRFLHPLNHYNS
A digest of the protocol:
(§1)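 Each fluorescently labelled MarA protein variant, made by in vitro transcription and translation with the RTS E. coli HY kit plus tRNA-lys-bodipy-fl, was tested by MITOMI against 64 synthesized mar binding site variants. Protein and DNA fluorescence were read on Genepix at 295K. Association constants, measured by MITOMI, are reported for each site relative to the highest-affinity site for the same protein variant.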

The target in experiment [2] is T2, MarA RQR (Escherichia coli, UniProt P0ACH5 1-127, W40R).
T2 sequence: T1 sequence with W40R
Summed up: as §1

The target of experiment [3] is T3, MarA RTR (Escherichia coli, UniProt P0ACH5 1-127, W40R;Q43T).
T3 sequence: T1 sequence with W40R, Q43T
Summed up: as §1

The target of experiment [4] is T4, MarA SAR (Escherichia coli, UniProt P0ACH5 1-127, W40S;Q43A).
T4 sequence: T1 sequence with W40S, Q43A
A digest of the protocol:
as §1

Experiment [5] concerns the target T5, MarA TRR (Escherichia coli, UniProt P0ACH5 1-127, W40T;Q43R).
T5 sequence: T1 sequence with W40T, Q43R
Summed up: as §1

Positions count from the first letter of the chain named.

On to ATGCAGCGTTTTGCTAAAT, for which the binding signal was 0.293 Ka relative to the best site of the variant in experiment [1]; 0.105 Ka relative to the best site of the variant in experiment [2]; 0.149 Ka relative to the best site of the variant in experiment [3]; 0.357 Ka relative to the best site of the variant in experiment [4]; 0.477 Ka relative to the best site of the variant in experiment [5].
As to ATGCTGCGTTTTGCTAAAT, the binding signal is 0.442 Ka relative to the best site of the variant in experiment [1], 0.169 Ka relative to the best site of the variant in experiment [2], 0.521 Ka relative to the best site of the variant in experiment [4] and 0.588 Ka relative to the best site of the variant in experiment [5].
Take ATGTCTCGTTTTGCTAAAT: the binding signal is 0.301 Ka relative to the best site of the variant in experiment [1]; 0.956 Ka relative to the best site of the variant in experiment [2]; 0.642 Ka relative to the best site of the variant in experiment [3]; 0.259 Ka relative to the best site of the variant in experiment [4]; 0.462 Ka relative to the best site of the variant in experiment [5].
For ATGCGCCGTTTTGCTAAAT, in that order: 0.223 Ka relative to the best site of the variant, 0.154 Ka relative to the best site of the variant, 0.178 Ka relative to the best site of the variant, 0.602 Ka relative to the best site of the variant and 0.457 Ka relative to the best site of the variant.
Turning to ATGGAGCGTTTTGCTAAAT, the binding signal in experiment [1] is 0.262 Ka relative to the best site of the variant; in experiment [2], 0.119 Ka relative to the best site of the variant; in experiment [3], 0.191 Ka relative to the best site of the variant; in experiment [4], 0.506 Ka relative to the best site of the variant; in experiment [5], 0.392 Ka relative to the best site of the variant.
For ATGCCCCGTTTTGCTAAAT, in that order: 0.272 Ka relative to the best site of the variant, 0.294 Ka relative to the best site of the variant, 0.243 Ka relative to the best site of the variant, 0.492 Ka relative to the best site of the variant and 0.397 Ka relative to the best site of the variant.
The matching figures for ATGAATCGTTTTGCTAAAT: 0.215 Ka relative to the best site of the variant, 0.091 Ka relative to the best site of the variant, 0.214 Ka relative to the best site of the variant, 0.481 Ka relative to the best site of the variant and 0.309 Ka relative to the best site of the variant.
For ATGCCGCGTTTTGCTAAAT, in that order: 0.414 Ka relative to the best site of the variant, 0.195 Ka relative to the best site of the variant, 0.245 Ka relative to the best site of the variant, 0.468 Ka relative to the best site of the variant and 0.561 Ka relative to the best site of the variant.
As to ATGCTTCGTTTTGCTAAAT, the binding signal in experiment [1] was 0.341 Ka relative to the best site of the variant; in experiment [2], 0.157 Ka relative to the best site of the variant; in experiment [3] it was 0.723 Ka relative to the best site of the variant; in experiment [4] it was 0.508 Ka relative to the best site of the variant; in experiment [5], 0.576 Ka relative to the best site of the variant.
On to ATGAAACGTTTTGCTAAAT, for which the binding signal was 0.124 Ka relative to the best site of the variant in experiment [1]; 0.0424 Ka relative to the best site of the variant in experiment [2]; 0.323 Ka relative to the best site of the variant in experiment [3]; 0.852 Ka relative to the best site of the variant in experiment [4]; 0.36 Ka relative to the best site of the variant in experiment [5].
As for ATGTTGCGTTTTGCTAAAT, the binding signal in experiment [1] is 0.405 Ka relative to the best site of the variant; in experiment [2], 0.193 Ka relative to the best site of the variant; in experiment [3], 0.518 Ka relative to the best site of the variant; in experiment [4] it was 0.191 Ka relative to the best site of the variant; in experiment [5], 0.665 Ka relative to the best site of the variant.
The matching figures for ATGGTGCGTTTTGCTAAAT: 0.304 Ka relative to the best site of the variant, 0.115 Ka relative to the best site of the variant, 0.183 Ka relative to the best site of the variant, 0.784 Ka relative to the best site of the variant and 0.382 Ka relative to the best site of the variant.
On to ATGGCGCGTTTTGCTAAAT, for which the binding signal was 0.334 Ka relative to the best site of the variant in experiment [1]; 0.577 Ka relative to the best site of the variant in experiment [2]; 0.685 Ka relative to the best site of the variant in experiment [3]; 0.973 Ka relative to the best site of the variant in experiment [4]; 0.415 Ka relative to the best site of the variant in experiment [5].
For ATGGGGCGTTTTGCTAAAT, in that order: 0.307 Ka relative to the best site of the variant, 0.11 Ka relative to the best site of the variant, 0.167 Ka relative to the best site of the variant, 0.429 Ka relative to the best site of the variant and 0.451 Ka relative to the best site of the variant.
For ATGGTTCGTTTTGCTAAAT, in that order: 0.203 Ka relative to the best site of the variant, 0.13 Ka relative to the best site of the variant, 0.189 Ka relative to the best site of the variant, 0.805 Ka relative to the best site of the variant and 0.368 Ka relative to the best site of the variant.
For ATGTCGCGTTTTGCTAAAT, in that order: 0.426 Ka relative to the best site of the variant, 0.635 Ka relative to the best site of the variant, 0.353 Ka relative to the best site of the variant, 0.219 Ka relative to the best site of the variant and 0.463 Ka relative to the best site of the variant.
